# Results as given in PubChem BioAssay (NCI).
# About 79,000 compounds went through this panel and 15% of them were active in at least one assay; those are over-represented in the sample as a whole. Values without a mark were called inactive. The source made the active and inactive calls. Cut-off read from the data, not from the text of the source: active = growth inhibition above about 70%; inactive = the rest.
# Key:
# [1] = NCI Yeast Anticancer Drug Screen. Data for the rad52 strain (AID 147);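 note: 0% = growth of vehicle-treated control cultures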; conditions: S. cerevisiae rad52 mutant growth inhibition, stronger effect = higher value
# Outline: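 Genetically altered yeast (DNA damage repair defect) treated with compound; inhibition calculated relative to vehicle.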
# [2] = NCI Yeast Anticancer Drug Screen. Data for the wt1 strain (AID 149);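 note: 0% = growth of vehicle-treated wt1 cultures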; conditions: S. cerevisiae wt1 strain (SPY 50644) growth inhibition, stronger effect = higher value
# Outline: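 Yeast wt1 strain exposed to compounds; growth inhibition measured relative to vehicle-treated controls.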
# [3] = NCI Yeast Anticancer Drug Screen. Data for the rad50EPP+ strain (AID 151);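 note: 0% = growth of vehicle-treated control cultures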; conditions: S. cerevisiae rad50 mutant strain, stronger effect = higher value
# Outline: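 Strain rad50EPP+; compound exposure; % growth inhibition vs vehicle.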
# [4] = NCI Yeast Anticancer Drug Screen. Data for the mgt1 strain (AID 153); conditions: S. cerevisiae mgt1 mutant growth inhibition, stronger effect = higher value
# Outline: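 Read-out: yeast growth inhibition vs vehicle control. Strain mgt1, drawn from a panel altered in DNA damage repair or cell cycle control.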
# [5] = NCI Yeast Anticancer Drug Screen. Data for the rad50 strain (AID 155);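 note: 0% = growth of vehicle-only cultures of the same strain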; conditions: S. cerevisiae rad50 strain growth inhibition, stronger effect = higher value
# Outline: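 Yeast carrying a defined DNA repair defect were exposed to test compounds, and growth was compared with vehicle-treated controls to give percent inhibition.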
# [6] = NCI Yeast Anticancer Drug Screen. Data for the rad14 strain (AID 159);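 note: 0% = growth of vehicle-treated control cultures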; conditions: S. cerevisiae rad14 strain growth inhibition, stronger effect = higher value
# Outline: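 Yeast cells carrying a defined DNA-repair defect were exposed to compounds, and growth inhibition was calculated relative to vehicle-treated control cultures.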
# [7] = NCI Yeast Anticancer Drug Screen. Data for the sgs1 mgt1 strain (AID 161);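 note: 0% = growth of cultures given vehicle only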; conditions: S. cerevisiae sgs1 mgt1 strain, stronger effect = higher value
# Outline: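 Test agents were incubated with a DNA-repair-mutant yeast strain. Growth was then read and compared against vehicle-treated controls.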
# [8] = NCI Yeast Anticancer Drug Screen. Data for the CLN2oe strain (AID 163);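 note: 0% = growth of vehicle-only control cultures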; conditions: S. cerevisiae CLN2oe strain, stronger effect = higher value
# Outline: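 Strain altered in cell-cycle control, incubated with compound; growth compared to solvent-treated controls.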
# [9] = NCI Yeast Anticancer Drug Screen. Data for the cln2 rad14 strain (AID 165);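 note: 0% = growth equal to vehicle treated cultures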; conditions: S. cerevisiae cln2 rad14 strain, stronger effect = higher value
# Outline: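 The screen exposed genetically defined yeast (cln2 rad14) to test compounds and scored growth inhibition relative to vehicle-treated controls.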
# [10] = NCI Yeast Anticancer Drug Screen. Data for the bub3 strain (AID 167); conditions: S. cerevisiae bub3 mutant strain, stronger effect = higher value
# Outline: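 Compounds were applied to a genetically altered yeast strain carrying a cell-cycle control defect. Growth inhibition was scored against vehicle-treated controls.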
# [11] = NCI Yeast Anticancer Drug Screen. Data for the mlh1 strain (AID 171);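 note: 0% = growth of vehicle-treated control cultures of the same strain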; conditions: S. cerevisiae mlh1 strain growth inhibition, stronger effect = higher value
# Outline: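 Yeast screen: mutant strain plus compound, growth scored against vehicle control wells.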
# [12] = NCI Yeast Anticancer Drug Screen. Data for the sgs1 strain (AID 173);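 note: 0% = growth of vehicle-only control cultures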; conditions: S. cerevisiae sgs1 mutant, stronger effect = higher value
# Outline: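 Inhibition of yeast growth served as the measure. The mutant strain was treated with each compound, and growth was normalised to cultures receiving vehicle alone.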
# [13] = NCI Yeast Anticancer Drug Screen. Data for the mlh1 rad18 strain (AID 175); conditions: S. cerevisiae mlh1 rad18 strain growth inhibition, stronger effect = higher value
# Outline: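 Compound-treated yeast growth, normalised to vehicle controls. Strain bears defined DNA repair mutations.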
# [14] = NCI Yeast Anticancer Drug Screen. Data for the rad18 strain (AID 177); conditions: S. cerevisiae rad18 mutant growth inhibition, stronger effect = higher value
# Outline: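 Inhibition values reflect reduced yeast growth compared with vehicle-treated controls, using a strain engineered with a DNA damage repair defect.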
# [15] = NCI Yeast Anticancer Drug Screen. Data for the mec2-1 strain (AID 157); conditions: S. cerevisiae mec2-1 strain, stronger effect = higher value
# Outline: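 Cells of the genetically defined mec2-1 yeast strain are incubated with test compound. Inhibition of growth is calculated against vehicle-treated controls.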
# [16] = NCI Yeast Anticancer Drug Screen. Data for the wt2 strain (AID 169);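 note: 0% = growth of vehicle-treated yeast cultures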; conditions: S. cerevisiae wt2 strain growth inhibition, stronger effect = higher value
# Outline: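 Steps: yeast strain treated with compound; growth recorded; inhibition calculated relative to cultures given vehicle alone.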
# [17] = at 5.0 µM (retest, dose inferred, filed as 0.5)
# [18] = at 50.0 µM (retest, dose inferred, filed as 5.0)
compound,measurement,setting,value
CC(=O)SCCC[Si](C)(C)CCCSC(C)=O,growth inhibition,[1]; at 1.2 µM,-1%
same,growth inhibition,[1]; at 3.7 µM,2%
same,growth inhibition,[1]; at 11.0 µM,7%
same,growth inhibition,[1]; at 33.0 µM,28%
same,growth inhibition,[1]; at 100.0 µM,53%
same,growth inhibition,[2]; at 1.2 µM,-3%
same,growth inhibition,[2]; at 3.7 µM,-5%
same,growth inhibition,[2]; at 11.0 µM,-7%
same,growth inhibition,[2]; at 33.0 µM,4%
same,growth inhibition,[2]; at 100.0 µM,31%
same,growth inhibition,[3]; at 1.2 µM,-3%
same,growth inhibition,[3]; at 3.7 µM,2%
same,growth inhibition,[3]; at 11.0 µM,12%
same,growth inhibition,[3]; at 33.0 µM,11%
same,growth inhibition,[3]; at 100.0 µM,20%
same,growth inhibition,[4]; at 1.2 µM,-4%
same,growth inhibition,[4]; at 3.7 µM,-4%
same,growth inhibition,[4]; at 11.0 µM,-5%
same,growth inhibition,[4]; at 33.0 µM,7%
same,growth inhibition,[4]; at 100.0 µM,39%
same,growth inhibition,[5]; at 1.2 µM,1%
same,growth inhibition,[5]; at 3.7 µM,2%
same,growth inhibition,[5]; [17],-1%
same,growth inhibition,[5]; at 11.0 µM,5%
same,growth inhibition,[5]; at 33.0 µM,21%
same,growth inhibition,[5]; [18],51%
same,growth inhibition,[5]; at 50.0 µM,55.2%
same,growth inhibition,[5]; at 100.0 µM,44%
same,growth inhibition,[6]; at 1.2 µM,-3%
same,growth inhibition,[6]; at 3.7 µM,0%
same,growth inhibition,[6]; at 11.0 µM,0%
same,growth inhibition,[6]; at 33.0 µM,14%
same,growth inhibition,[6]; at 100.0 µM,39%
same,growth inhibition,[7]; [17],1%
same,growth inhibition,[7]; [18],63%
same,growth inhibition,[7]; at 50.0 µM,70.8% (active)
same,growth inhibition,[8]; at 1.2 µM,-4%
same,growth inhibition,[8]; at 3.7 µM,-6%
same,growth inhibition,[8]; at 11.0 µM,-7%
same,growth inhibition,[8]; at 33.0 µM,13%
same,growth inhibition,[8]; at 100.0 µM,48%
same,growth inhibition,[9]; [17],-6%
same,growth inhibition,[9]; [18],54%
same,growth inhibition,[9]; at 50.0 µM,39%
same,growth inhibition,[10]; at 1.2 µM,-1%
same,growth inhibition,[10]; at 3.7 µM,3%
same,growth inhibition,[10]; [17],10%
same,growth inhibition,[10]; at 11.0 µM,3%
same,growth inhibition,[10]; at 33.0 µM,23%
same,growth inhibition,[10]; [18],61%
same,growth inhibition,[10]; at 50.0 µM,65.7%
same,growth inhibition,[10]; at 100.0 µM,47%
same,growth inhibition,[11]; at 1.2 µM,-4%
same,growth inhibition,[11]; at 3.7 µM,-3%
same,growth inhibition,[11]; at 11.0 µM,-2%
same,growth inhibition,[11]; at 33.0 µM,21%
same,growth inhibition,[11]; at 100.0 µM,51%
same,growth inhibition,[12]; at 1.2 µM,-2%
same,growth inhibition,[12]; at 3.7 µM,22%
same,growth inhibition,[12]; at 11.0 µM,4%
same,growth inhibition,[12]; at 33.0 µM,29%
same,growth inhibition,[12]; at 100.0 µM,48%
same,growth inhibition,[13]; [17],-2%
same,growth inhibition,[13]; [18],58%
same,growth inhibition,[13]; at 50.0 µM,64.7%
same,growth inhibition,[14]; at 1.2 µM,-5%
same,growth inhibition,[14]; at 3.7 µM,1%
same,growth inhibition,[14]; at 11.0 µM,3%
same,growth inhibition,[14]; at 33.0 µM,19%
same,growth inhibition,[14]; at 100.0 µM,51%
CCCCN(CCCC)CCSc1ccc(Cl)cc1,growth inhibition,[1]; at 1.2 µM,-6%
same,growth inhibition,[1]; at 3.7 µM,-13%
same,growth inhibition,[1]; at 11.0 µM,-10%
same,growth inhibition,[1]; at 33.0 µM,16%
same,growth inhibition,[1]; at 100.0 µM,95% (active)
same,growth inhibition,[2]; at 1.2 µM,-1%
same,growth inhibition,[2]; at 3.7 µM,7%
same,growth inhibition,[2]; at 11.0 µM,12%
same,growth inhibition,[2]; at 33.0 µM,31%
same,growth inhibition,[2]; at 100.0 µM,93% (active)
same,growth inhibition,[3]; at 1.2 µM,-10%
same,growth inhibition,[3]; at 3.7 µM,-20%
same,growth inhibition,[3]; at 11.0 µM,13%
same,growth inhibition,[3]; at 33.0 µM,35%
same,growth inhibition,[3]; at 100.0 µM,55%
same,growth inhibition,[4]; at 1.2 µM,-4%
same,growth inhibition,[4]; at 3.7 µM,-8%
same,growth inhibition,[4]; at 11.0 µM,-5%
same,growth inhibition,[4]; at 33.0 µM,-5%
same,growth inhibition,[4]; at 100.0 µM,73% (active)
same,growth inhibition,[5]; at 1.2 µM,-18%
same,growth inhibition,[5]; at 3.7 µM,-20%
same,growth inhibition,[5]; [17],2%
same,growth inhibition,[5]; at 11.0 µM,-15%
same,growth inhibition,[5]; at 33.0 µM,28%
same,growth inhibition,[5]; [18],18%
same,growth inhibition,[5]; at 50.0 µM,87.3% (active)
same,growth inhibition,[5]; at 100.0 µM,96% (active)
same,growth inhibition,[15]; at 1.2 µM,-5%
same,growth inhibition,[15]; at 3.7 µM,-5%
same,growth inhibition,[15]; [17],3%
same,growth inhibition,[15]; at 11.0 µM,-7%
same,growth inhibition,[15]; at 33.0 µM,-8%
same,growth inhibition,[15]; [18],66%
same,growth inhibition,[15]; at 50.0 µM,94.7% (active)
same,growth inhibition,[15]; at 100.0 µM,92% (active)
same,growth inhibition,[7]; [17],2%
same,growth inhibition,[7]; [18],70% (active)
same,growth inhibition,[7]; at 50.0 µM,82.4% (active)
same,growth inhibition,[8]; at 1.2 µM,-12%
same,growth inhibition,[8]; at 3.7 µM,-12%
same,growth inhibition,[8]; at 11.0 µM,-13%
same,growth inhibition,[8]; at 33.0 µM,-11%
same,growth inhibition,[8]; at 100.0 µM,59%
same,growth inhibition,[9]; [17],0%
same,growth inhibition,[9]; [18],4%
same,growth inhibition,[9]; at 50.0 µM,79.4% (active)
same,growth inhibition,[10]; at 1.2 µM,-9%
same,growth inhibition,[10]; at 3.7 µM,-5%
same,growth inhibition,[10]; [17],5%
same,growth inhibition,[10]; at 11.0 µM,-7%
same,growth inhibition,[10]; at 33.0 µM,3%
same,growth inhibition,[10]; [18],43%
same,growth inhibition,[10]; at 50.0 µM,94.5% (active)
same,growth inhibition,[10]; at 100.0 µM,92% (active)
same,growth inhibition,[16]; at 1.2 µM,-5%
same,growth inhibition,[16]; at 3.7 µM,3%
same,growth inhibition,[16]; at 11.0 µM,13%
same,growth inhibition,[16]; at 33.0 µM,45%
same,growth inhibition,[16]; at 100.0 µM,97% (active)
same,growth inhibition,[11]; at 1.2 µM,-14%
same,growth inhibition,[11]; at 3.7 µM,-11%
same,growth inhibition,[11]; at 11.0 µM,-9%
same,growth inhibition,[11]; at 33.0 µM,17%
same,growth inhibition,[11]; at 100.0 µM,91% (active)
same,growth inhibition,[12]; at 1.2 µM,-10%
same,growth inhibition,[12]; at 3.7 µM,-7%
same,growth inhibition,[12]; at 11.0 µM,10%
same,growth inhibition,[12]; at 33.0 µM,42%
same,growth inhibition,[12]; at 100.0 µM,95% (active)
same,growth inhibition,[13]; [17],3%
same,growth inhibition,[13]; [18],80% (active)
same,growth inhibition,[13]; at 50.0 µM,88.2% (active)
